Only some compounds are listed: those with a hit (about 19% of all), similar ones and a draw of the others.
TDP1 cell noCPT = qHTS for Inhibitors of human tyrosyl-DNA phosphodiesterase 1 (TDP1): qHTS in cells in absence of CPT | DT40 Tdp1-/- hTDP1 cells, no CPT, ATP luminescence, 48 h | 15% of 420,000 active | Potency, µM (top dose mostly 46.2 µM), inactives show at the highest dose activity change, negative = growth inhibition, hits mostly inhibitors; also: potency is read from the fitted curve at half-maximal effect; nearly all actives have a fitted effect of over 55% in size
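Growth of hTDP1-complemented DT40 Tdp1-knockout cells is measured by ATP luminescence after at least 48 hr compound exposure at 37 °C, with DMSO substituting for the 20 nM CPT used in the parallel screen.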
HT1080 IDH1KD tx = kills HT-1080 cells with IDH1 knockdown; AID 686971; 2% of 360,000 active; HT-1080 IDH1 knockdown viability, ATP luminescence, 48 h; Potency, µM (titrated, usually from 46.1 µM), inactives show at the highest dose activity, negative = toxicity, most hits filed as cytotoxic;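 also: potency is read from the fitted curve at half-maximal effect; 0% = DMSO wells and -100% = cell-free medium wells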
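Assay cells: HT-1080 with IDH1 knockdown, 750 per well, RPMI/5% FBS. Exposure: 48 h at 37 °C following 2 h pre-incubation. Read: CellTiter-Glo luminescence; fitted concentration-response, curve class assigned.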
HT1080-NT tox = kills 2HG-producing HT-1080-NT fibrosarcoma cells. HT-1080-NT fibrosarcoma viability, CellTiter-Glo ATP luminescence, 48 h. Potency, µM (series often up to 46.1 µM), without a hit: at the highest dose activity, negative = less viability, hits mostly cytotoxic. 1.6% of 360,000 active;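 also: NT is the 2HG producing partner of a matched IDH1 knockdown line; potency is read from the fitted curve at half-maximal effect; 0% = DMSO-treated cells and -100% = media-only wells without cells; nearly all actives have a fitted effect of over 55% in size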
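HT-1080-NT; 750 cells/well; 5% FBS RPMI; 48 h compound, 37 degrees C; CellTiter-Glo luminescence; curve fitting and curve-class assignment.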
IL1B secr inh = inflammasome signaling inhibition, IL-1 beta readout; THP-1 LPS/ATP IL-1B secretion, AlphaLISA, 16 h; stronger effect = lower value; activity change, % at 57.5 µM; 4.7% of 360,000 active; in the data active = activity change below about -50%; inconclusive = mostly about -30% to -49%
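Secreted IL-1B measured by AlphaLISA bead assay after 16 h compound exposure of THP-1 cells; compounds (final up to 57.5 uM) added 1 h before LPS (250 ng/mL) and ATP (1.25 mM) stimulation; lower signal means less secretion.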
DT40 TDP1 CPT = DT40-hTDP1 cell growth loss with CPT; chicken DT40 Tdp1-/-;hTDP1 cells + 20 nM CPT, ATP luminescence, 48 h; Potency, µM (highest dose often 46.2 µM), for inactives: at the top dose activity change, negative = growth inhibition, most hits filed as inhibitors; 12% of 420,000 active; also: potency is read from the fitted curve at half-maximal effect; nearly all actives have a fitted effect of over 55% in size
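Cell growth measured by CellTiter-Glo luminescence after a minimum 48 h, 37 C compound exposure with 20 nM CPT in Tdp1-knockout DT40 cells stably expressing hTDP1, seeded 400/well; qHTS titration format.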
Numbers without * were called inactive; ? = inconclusive; nt = not tested or not shown; [ ] = remark or other dose. Unless noted, calls follow the shape of the dose curve; as a rule, active = well fitted curve in the direction sought with a large enough effect; inconclusive = small, poorly fitted or top-dose-only effect, or another doubt; inactive = no such curve, though single readings can be large; an effect the other way counts as inactive or inconclusive. Unless noted, % is scaled to controls: 0 for no effect and ±100 for the full control effect.

SMILES	TDP1 cell noCPT	HT1080 IDH1KD tx	HT1080-NT tox	IL1B secr inh	DT40 TDP1 CPT
Cc1cc(N2CC(C(=O)Nc3nccs3)CC2=O)ccc1C(C)C (stereo not given)	-20%	-2%	0%	4	-23%
Cn1c(N)c(C(=O)CSc2nn(-c3ccccc3)c(=S)s2)c(=O)n(C)c1=O	16µM*	-10%	-17%	70	?
COc1ccc(NC(=O)CNC(=O)Cc2cccc3ccccc23)c(OC)c1	-14%	?	20%	9	6%
Cc1ccc(C(=O)CSc2nc3ccccc3c(=O)[nH]2)cc1C	?	-28%	2%	22	?
COc1ccc(N2CCN(Cc3cc4c(cc3O)CCC4)CC2)cc1	21µM*	-10%	2%	4	26µM*
Cc1cc(C)c(N(C(=O)Cn2nnc3ccccc32)C(C(=O)NC(C)(C)C)c2ccsc2)c(C)c1 (stereo not given)	?	-24%	6%	12	16µM*
CC(C)(C)c1cc(NCc2ccccn2)n2ncc(-c3ccccc3)c2n1	4.6µM*	21µM*	?	0	2.6µM*
Cc1cc(OCC(=O)Nc2sc3c(c2C#N)CC(C)(C)NC3(C)C)c(C(C)C)cc1Cl	16µM*	-3%	-3%	7	?
CCOC(=O)[C@@H]1[C@H]2COc3cc(OC)ccc3[C@H]2N2C(=O)N(c3ccc(Br)cc3)C(=O)[C@]12C	?	1%	?	-14	-10%
CCCCCCNC(=O)Cc1ccc(Br)cc1	-8%	-5%	-19%	-3	0%
CCOc1ccc(NCc2cccn2-c2nnc(N3CCC(C(=O)NCCCN4CCCCC4C)CC3)s2)cc1 (stereo not given)	?	-10%	-13%	?	?
COC(=O)[C@]1(CC(C)C)N[C@H](c2ccc(SC3CCCCC3)c(OC)c2)[C@@H]2C(=O)N(C)C(=O)[C@@H]21	18µM*	-10%	0%	?	?
Cc1c(S(=O)(=O)NC2CCCCC2)c(=O)n(C)c(=O)n1C	-1%	4%	8%	28	23%
O=C1CC(c2cccc([N+](=O)[O-])c2)c2cc3c(cc2N1)CCC3 (stereo not given)	26µM*	?	?	53	18µM*
CCCCNCCCOc1ccc(C)cc1Br	16µM*	-27%	-13%	nt	18µM*
CCOC(=O)c1cc(S(=O)(=O)N2CCN(c3ccc(C(C)=O)cc3)CC2)[nH]n1	16µM*	nt	nt	nt	18µM*
CC(=O)c1cccc(NC(=O)Cn2c(SCC(=O)Nc3ccc(F)cc3)nc3ccccc32)c1	?	nt	nt	nt	-18%
COC(=O)c1ccc(NC(=O)c2ccc3nc(C)sc3c2)cc1	-1%	-13%	-12%	34	-6%
COc1ccc(NC(=O)C2(C)Cc3c(-c4ccc(C(N)=O)cc4)ccnc3O2)cc1OC (stereo not given)	-22%	-6%	0%	-5	-1%
COc1ccc(S(=O)(=O)NCC(c2ccco2)N2CCOCC2)cc1OC (stereo not given)	-7%	nt	nt	nt	-23%
Cc1ccc(SCc2nc3ccccc3[nH]2)cc1	?	-4%	0%	-20	?
COc1ccccc1C(=O)N1CCN(Cc2ccc3c(c2)OCO3)CC1	-14%	8%	10%	-57*	-7%
O=C(COC(=O)c1ccc(NS(=O)(=O)c2cccs2)cc1)NCc1ccco1	2.9µM*	8.2µM*	9.2µM*	8	4.1µM*
CCOc1ccc(S(=O)(=O)Nc2cccc(-c3ccc(N4CCCC4)nn3)c2)cc1	?	nt	nt	nt	7.3µM*
COc1ccc(CC(=O)NCc2ccc3c(c2)CCN3C(=O)c2ccc(C)cc2)cc1OC	12µM*	nt	nt	nt	13µM*
SMILES	TDP1 cell noCPT	HT1080 IDH1KD tx	HT1080-NT tox	IL1B secr inh	DT40 TDP1 CPT
CCOc1ccc(CCNC(=O)CCCc2nnc3n(CC(C)C)c(=O)c4sccc4n23)cc1	18µM*	nt	nt	nt	?
O=C(CCS(=O)(=O)Cc1ccc(Cl)cc1)NCCCN1CCN(c2ccccc2F)CC1	?	?	?	?	11µM*
Cc1ccc(C)c(NC(=S)NNC(=O)c2sccc2C)c1	-11%	?	8.9µM*	17	-9%
CC(=O)N1CCOc2ccc(S(=O)(=O)N3CCC(C(=O)Nc4ccc(F)cc4)CC3)cc21	-20%	-9%	-10%	7	-20%
Cc1nc2sc(C(=O)Nc3ccccc3)c(N)c2c(C)c1[N+](=O)[O-]	?	1%	-6%	-1	?
O=S(=O)(c1ccc(Br)cc1F)N1CC[C@H](O)C1	5%	8%	11%	21	10%
COc1ccc(S(=O)(=O)Nc2cccc(-c3ccc(N4CCCCCC4)nn3)c2)c(OC)c1	29µM*	-3%	-25%	-23	?
COC(=O)c1c(NC(=O)COc2ccc(Cl)cc2C)sc2c1CCCCC2	-8%	nt	nt	nt	-23%
Cc1nn(C)c2ncc(C(N)=O)c(Oc3cccnc3)c12	-23%	11%	3%	0	3%
CCCn1nc(C(=O)Nc2cc(OCC)c(N3CCOCC3)cc2OCC)c2ccccc2c1=O	3.3µM*	1%	2%[9.24 µM]	-17	16µM*
CCO[C@@H]1OC(C(=O)NCc2nc3ccccc3[nH]2)=C[C@H](c2ccc(C(F)(F)F)cc2)[C@H]1CCCO	?	-15%	-12%	-64*	?
COc1ccc(-c2ccc(C(=O)NCC3CCOCC3)c3occc23)c(C)c1	?	?	-16%	-11	?
CCC1S/C(=N/S(=O)(=O)c2ccc(N)cc2)NC1=O (stereo not given)	9%	-4%	3%	-3	8%
Cc1ccc(OCCNC(=O)[C@H]2O[C@@H](n3ccc(N)nc3=O)[C@H](O)[C@@H]2O)cc1C	7%	7%	10%	-10	16%
OC(COCc1ccc2c(c1)OCO2)CN1CCC(Cc2ccccc2)CC1 (stereo not given)	?	?	0%	-71*	?
CCn1c(=O)c2sccc2n2c(CCC(=O)N3CCN(c4ccc(C(C)=O)cc4)CC3)nnc12	-16%	nt	nt	nt	3%
CS(=O)(=O)c1ccc(C(=O)OCc2nnc(-c3ccccc3)o2)cc1[N+](=O)[O-]	10µM*	4.1µM*	7.3µM*	-70*	3.7µM*
C=CCNC(=S)NCC	5%	3%	9%	-9	-4%
CCCCCCc1cc2cc(C(=O)Nc3ccccc3OC)c(=O)oc2cc1O	16µM*	2%	6%	7	16µM*
COc1cc(C)nc(OCCNC(=O)COc2ccc(Cl)cc2C)n1	21µM*	-7%	0%	-2	16µM*
O=C(Cc1ccc(Cl)cc1)NCCS(=O)(=O)N1CCN(c2ccccc2F)CC1	5.8µM*	?	?	4	5.2µM*

Screening data deposited in PubChem BioAssay by National Center for Advancing Translational Sciences (NCATS).
